In all, about 2,400 compounds went through this assay and about 180 (7.5%) were called active. Many of the other results were omitted from the sample, so actives are more common in it than they were. A number with no mark means an inactive call.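 The calls were made as follows: active = readout below zero, meaning a drop past 3 SD under the dofetilide-free negative control mean; inactive = the rest.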

For this assay, the target named is Potassium voltage-gated channel subfamily KQT member 2 (Rattus norvegicus) (UniProt O88943). As to the kind of experiment: rat KCNQ2 channel inhibition by compounds alone, confirmation, counter-screen for hERG block protector project, cell-based, CHO, FluxOR thallium flux (AID 1946). The settings on record: CHO-KCNQ2 cells, FluxOR thallium flux fluorescence; at 10 µM; stronger effect = lower value; zero marks the 3-SD hit cutoff.
Potassium voltage-gated channel subfamily KQT member 2 (Rattus norvegicus), sequence (O88943 whole entry, looked up): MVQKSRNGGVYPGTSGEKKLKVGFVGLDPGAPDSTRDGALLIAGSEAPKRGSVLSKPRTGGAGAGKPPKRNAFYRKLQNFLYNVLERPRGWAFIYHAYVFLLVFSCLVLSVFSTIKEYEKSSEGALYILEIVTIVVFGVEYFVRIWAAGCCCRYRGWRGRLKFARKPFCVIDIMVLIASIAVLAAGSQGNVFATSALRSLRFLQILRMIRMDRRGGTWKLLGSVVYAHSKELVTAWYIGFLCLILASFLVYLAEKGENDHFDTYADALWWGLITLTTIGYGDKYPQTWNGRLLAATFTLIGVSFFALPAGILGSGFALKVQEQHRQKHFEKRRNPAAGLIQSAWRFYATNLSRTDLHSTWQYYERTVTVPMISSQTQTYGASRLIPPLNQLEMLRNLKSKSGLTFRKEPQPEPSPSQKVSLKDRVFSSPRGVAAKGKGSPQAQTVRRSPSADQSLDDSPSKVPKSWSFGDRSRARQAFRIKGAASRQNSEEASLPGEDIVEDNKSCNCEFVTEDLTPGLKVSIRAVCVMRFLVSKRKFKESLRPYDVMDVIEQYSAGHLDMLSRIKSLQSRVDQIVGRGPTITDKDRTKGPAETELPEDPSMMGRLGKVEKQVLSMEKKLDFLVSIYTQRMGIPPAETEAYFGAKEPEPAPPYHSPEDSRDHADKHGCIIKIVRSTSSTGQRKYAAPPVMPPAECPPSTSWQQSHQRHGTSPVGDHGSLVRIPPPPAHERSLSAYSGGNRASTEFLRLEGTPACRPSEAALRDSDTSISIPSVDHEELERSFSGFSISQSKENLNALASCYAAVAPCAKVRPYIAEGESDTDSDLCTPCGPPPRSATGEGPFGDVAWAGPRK
In the case of `Cc1cccc(NC(=S)NC(=O)c2ccc(Br)o2)c1C`, the activity change vs negative control is 27.3%.

On to `CSc1nc(C)c2c(n1)N(c1ccc(C(C)C)cc1)CC2`, for which the activity change vs negative control is -2.7% (active).

As for `Cc1cc(-c2nnc(SCC(=O)Nc3ccc(C(F)(F)F)cc3)n2C)no1`, the activity change vs negative control was 8.3%.

`COc1cccc(C2C3=C(N=c4s/c(=C\c5ccc(OCC(=O)O)cc5)c(=O)n42)c2ccccc2CC3)c1` (centres undefined): the activity change vs negative control was -16.7% (active).

With `C=CCNC(=S)Nc1nc2c(cc1C(=O)OCC)CCCC2`, the activity change vs negative control is 15.6%.

Regarding `O=c1oc2ccccc2c(Cl)c1CN1CCCCC1`, the activity change vs negative control is 32.3%.

With `CCCn1nnnc1NC(=O)c1cc(Cl)ccc1Cl`, the activity change vs negative control is -2% (active).

Take `Cn1cc(CCC(=O)N2CCCC(Nc3ccc(F)cc3)C2)cn1` (centres undefined): the activity change vs negative control was -2% (active).

As to `O=C(NC(=S)NCCC1=CCCCC1)c1ccco1`, the activity change vs negative control is 66.4%.

Consider `Cc1cccc(/C=N/n2c(COc3ccccc3)n[nH]c2=S)c1`, for which the activity change vs negative control is 14.1%.

Consider `COc1cccc(-n2nc(C(=O)O)c3ccccc3c2=O)c1`, for which the activity change vs negative control is 25.1%.

Turning to `COc1ccc([N+](=O)[O-])cc1N(CC(=O)NCc1ccco1)S(C)(=O)=O`, the activity change vs negative control is 9.4%.

Consider `CC(=O)Nc1ccc(S(=O)(=O)N2CCC(C(=O)O)CC2)cc1`, for which the activity change vs negative control is -3% (active).

In the case of `CCN(C(=S)NC(=O)c1ccccc1Br)C1CCCCC1`, the activity change vs negative control is 93.4%.

Regarding `Cc1ccc(-c2n[nH]c(=S)nc2-c2ccc(C)cc2)cc1`, the activity change vs negative control is 15.9%.

As for `Cc1ccc(-c2onc3ccc(Cl)cc23)cc1`, the activity change vs negative control is -2% (active).

`Cc1cccc(NC(=O)CN2C(=O)S/C(=C\c3ccc(-c4cccc(C(=O)O)c4C)o3)C2=O)c1`: the activity change vs negative control was -0.8% (active).

On to `COC(=O)CCn1[nH]c(=O)c2ccccc2c1=O`, for which the activity change vs negative control was 15.6%.

For `CCOc1cc(N2CCOCC2)c(OCC)cc1NC(=O)CCC1CCCC1`, the activity change vs negative control is 104%.

Consider `O=C(CCSc1ccc(Br)cc1)c1ccc(O)cc1`, for which the activity change vs negative control is 8.7%.

Turning to `COc1ccc(-n2nc(C)cc2Nc2ccccc2C(=O)O)cc1`, the activity change vs negative control was 43.7%.

For `Cc1ccccc1OC(=O)n1c(=S)oc2cc(Cl)ccc21`, the activity change vs negative control is 33.4%.

Turning to `O=S(=O)(NC(=S)NC1CCCCC1)c1ccc(Br)cc1`, the activity change vs negative control is 36.7%.

Take `CCOC(=O)c1sc(NC(=S)NC(=O)c2cccc(OC)c2)nc1C`: the activity change vs negative control is 28.4%.

With `Cc1ccc(S(=O)(=O)NC(=S)NC2CCCCC2)cc1`, the activity change vs negative control is 19.8%.

On to `c1ccc(-c2n[nH]c(-c3ccccn3)n2)cc1`, for which the activity change vs negative control is 20.5%.

As to `O=C(COc1ccc2ccccc2c1Br)Nc1cccnc1`, the activity change vs negative control was 0.9%.

With `C/C(=N\Nc1nc2ccccc2nc1C)c1ccccc1O`, the activity change vs negative control is 35.1%.

Consider `O=S(=O)(c1ccc(F)cc1)N1CCN(c2ccc(F)cc2)CC1`, for which the activity change vs negative control is 0.8%.

In the case of `COc1cc(NC(=O)CCCOc2ccc(Cl)cc2Cl)c(C(=O)O)cc1OC`, the activity change vs negative control is 4.3%.

`Cc1cc(Cl)ccc1OC(C)C(=O)NCCc1ccc2c(c1)OCCO2` (centres undefined): the activity change vs negative control is -9.4% (active).

`Cc1cccc(N2CCN(C(=O)Cc3c(C(=O)O)[nH]c4ccc(Cl)cc34)CC2)c1C`: the activity change vs negative control was 38.6%.

For `S=c1[nH]c2cc(-c3ccccc3)ccc2o1`, the activity change vs negative control was 114%.

In the case of `CCN(CC)CCCNC(=O)c1cn(-c2cccc(OC)c2)c(=O)c2ccccc12`, the activity change vs negative control was -4% (active).

With `S=c1[nH]c(-c2ccc(Cl)cc2)cs1`, the activity change vs negative control was 140%.

Regarding `S=c1[nH]cnc2scc(-c3ccccc3)c12`, the activity change vs negative control was 74.3%.

For `Cc1ccc(C2c3c(-c4ccccc4O)n[nH]c3C(=O)N2Cc2ccncc2)cc1` (centres undefined), the activity change vs negative control was 10.7%.

Regarding `C=CCn1c(=S)[nH]c2sc3c(c2c1=O)CCC3`, the activity change vs negative control was 64.2%.

Take `Cc1ccc2[nH]c(=O)c(C(c3nnnn3C3CCCC3)N3CCCc4ccccc43)cc2c1` (centres undefined): the activity change vs negative control is 27.9%.

As for `CC(C)c1ccc(NC(=O)C2CC3CCC2C3)cc1` (centres undefined), the activity change vs negative control is 45.1%.

Regarding `CN(Cc1ccccc1)C(=O)CCc1ccccc1`, the activity change vs negative control is 5.4%.

Take `Cc1ccc(C(=O)Nc2nc3ccccc3c(=O)s2)cc1`: the activity change vs negative control was 22.4%.

As to `O=C(CCc1ccccc1)NC(=S)Nc1cc(C(F)(F)F)ccc1N1CCOCC1`, the activity change vs negative control was -15.9% (active).

As to `CCOC(=O)Cc1csc(NC(=S)NC(=O)c2ccccc2Br)n1`, the activity change vs negative control was 38.6%.

Take `CC(C)COn1c(=S)[nH]c2ccccc2c1=O`: the activity change vs negative control was 34.7%.

Turning to `ON/C=N/C(=S)Nc1ncc(C(F)(F)F)cc1Cl`, the activity change vs negative control is 49.3%.

On to `COc1ccccc1Nc1nnc(SCC(=O)Nc2nc(-c3ccc(F)cc3)cs2)s1`, for which the activity change vs negative control is 9.1%.

For `COc1ccc(-c2oc3ccccc3c(=O)c2OC(C)=O)cc1`, the activity change vs negative control was 38.6%.

Consider `Cn1c(=S)[nH]c2sc3c(c2c1=O)CCC(C(C)(C)C)C3` (centres undefined), for which the activity change vs negative control is 99.8%.

As for `Cc1nn(C)c(C(=O)NC(=S)Nc2ccccc2Br)c1Cl`, the activity change vs negative control was 41.3%.

In the case of `O=c1c2ccccc2nc(-c2ccc(Cl)c(Cl)c2)n1O`, the activity change vs negative control was 91.4%.

Regarding `CCSc1nc2c(sc3ccccc32)c(=O)n1C(C)C`, the activity change vs negative control is 54.6%.

As to `CC1c2nc3ccccc3n2C(CC(=O)NCCCN2CCOCC2)C(=O)N1Cc1ccccc1` (centres undefined), the activity change vs negative control is 12%.

Consider `COC(=O)C1=C(C)NC2=C(C(=O)CCC2)C1c1ccc(-c2ccsc2C(=O)OC)o1` (centres undefined), for which the activity change vs negative control was 75.1%.

As for `O=C1CSC(=S)N1/N=C/c1cc(Br)ccc1O`, the activity change vs negative control is 21.5%.

As for `O=C(NC(=S)N1CCN(Cc2ccc3c(c2)OCO3)CC1)c1cccc(Br)c1`, the activity change vs negative control was 61%.

`Cc1sc2ncnc(SCC(=O)c3ccc(O)cc3O)c2c1C`: the activity change vs negative control is 24.3%.

Regarding `CSc1nc2c(c(=O)[nH]1)C(c1ccccc1Cl)CC(=O)N2` (centres undefined), the activity change vs negative control was 1.5%.

On to `O=C(CCC(=O)Nc1ccccc1)NNC(=O)c1ccco1`, for which the activity change vs negative control is 3.9%.

Consider `Cc1ccc(OCC(=O)NC(=S)Nc2ccc(Br)cn2)cc1`, for which the activity change vs negative control is 33.8%.

Consider `COc1ccc(-n2c(SCC#N)nnc2-c2cccnc2)cc1`, for which the activity change vs negative control is -1.2% (active).

Consider `CCOC(=O)c1c(NS(=O)(=O)Cc2ccccc2)sc2c1CCCC2`, for which the activity change vs negative control is 62%.

Take `O=C(CSc1nnc(NC(=O)c2ccc(S(=O)(=O)N3CCOCC3)cc2)s1)Nc1ccccc1C(F)(F)F`: the activity change vs negative control was 15.7%.

On to `CCOC(=O)C(C)Sc1nc2c(c(-c3cccs3)c1C#N)CCC2` (centres undefined), for which the activity change vs negative control is 6.3%.
